Experimental data from publication PMC7826789 (International Journal of Molecular Sciences, 2021).

tested on: MAPK14

SMILES | Kinases covered
Cc1ccc(-n2nc(C(C)(C)C)cc2NC(=O)Nc2ccc(OCCN3CCOCC3)cc2)cc1 [BIRB0876BS] | MAPK14
Cc1ccc(C(=O)NCC(N)=O)cc1-n1c(C)cc(OCc2ccc(F)cc2F)c(Br)c1=O [PFE-PKIS 1] | MAPK14
COCCNC(=O)c1ccc(-c2cc(C(=O)NC3CC3)cc(F)c2C)cc1 [GW868318] | MAPK14
O=C(O)/C=C/C(=O)O.OCCCNc1nccc(-c2c(-c3ccc(F)cc3)nn3cc(C(F)(F)F)ccc23)n1 [GW569293E] | MAPK14
Nc1nccc(-c2c(-c3ccc(F)cc3)ncn2C2CCN(Cc3ccccc3)CC2)n1 [SB-219980] | MAPK14
CCc1nc(-c2cccc(C)c2)c(-c2ccncc2)s1 [TPKI-106] | MAPK14
CCc1ccc(Oc2nccc(-c3c(-c4ccc(F)cc4)ncn3C3CCNCC3)n2)cc1 [SB-242719] | MAPK14
Fc1ccc(-c2nn3ccccc3c2-c2ccncc2)cc1 [GW434756X] | MAPK14
O=c1[nH]c2cc(Nc3ccc(F)cc3F)ccc2n1CC1CCCCC1 [BI00601000] | MAPK14

tested on: MAPK15

SMILES | Kinases covered
CCOc1ccc2c(-c3ccnc(Nc4cc(OC)cc(C(F)(F)F)c4)n3)cnn2n1 [GW807982X] | MAPK15
O=C(Nc1n[nH]c2cc(-c3ccsc3)ccc12)C1CC1 [SB-732932] | MAPK15
CCOc1ccc2c(-c3ccnc(Nc4cccc(C(F)(F)F)c4)n3)cnn2n1 [GW811761X] | MAPK15

tested on: MAPK9

SMILES | Kinases covered
O=C(O)/C=C/C(=O)O.OCCCNc1nccc(-c2c(-c3ccc(F)cc3)nn3cc(C(F)(F)F)ccc23)n1 [GW569293E] | MAPK9
Nc1nccc(-c2c(-c3ccc(F)cc3)ncn2C2CCN(Cc3ccccc3)CC2)n1 [SB-219980] | MAPK9
Fc1ccc(-c2nn3ccccc3c2-c2ccncc2)cc1 [GW434756X] | MAPK9

tested on: MEK5

SMILES | Kinases covered
CCCS(=O)(=O)Nc1ccc(F)c(-n2cc(-c3cncc(OC)c3)nn2)c1F [BI00865461] | MEK5
COc1cc2ncnc(Nc3cccc(Cl)c3F)c2cc1O[C@H]1CC[C@H]([C@@H]2NCCNC2=O)CC1 [BI00133844] | MEK5
COc1cc2ncnc(Nc3ccc(F)c(Cl)c3)c2cc1O[C@H]1CC[C@H](N)CC1 [BIBW3133BS] | MEK5
